A short description of assay [1]: qHTS assay for small molecules that induce genotoxicity in human embryonic kidney cells expressing luciferase-tagged ATAD5 (AID 651632). Further: nearly all actives have a fitted effect of over 15% in size. The essentials: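 ATAD5-luc HEK293T, 2,000 cells/well; cpd or DMSO pin-transferred; 16 hr, 37C/5% CO2; Amplite 30 min RT; luminescence.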
(In general: In qHTS, concentration-response curves come from the screen itself.)

The nature of assay [2]: qHTS assay for small molecules that induce genotoxicity in human embryonic kidney cells expressing luciferase-tagged ATAD5 - cell viability (AID 651634; calls by dose curve; further: nearly all actives have a fitted effect of over 25% in size; further: potency means the concentration at half of the fitted maximal effect). Summed up:
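Fluorescence from CellTiter-Fluor, reporting protease activity within live cells, served as the viability read-out. HEK293T cells carrying luciferase-tagged ATAD5 had been treated with compound for 15.5 hr at 37C.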

Assay [3] can be described thus: qHTS assay for small molecule disruptors of the mitochondrial membrane potential - cell viability (AID 720634; calls by dose curve; further: nearly all actives have a fitted effect of over 20% in size; further: potency means the concentration at half of the fitted maximal effect). The essentials: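 Cells: HepG2, 2,000/well, attached overnight. Compound 1 hr, 37 C/5% CO2. +m-MPI dye, +CellTiter-Glo 30 min RT. Readout: luminescence (ATP).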
Assay [4] is described as follows: qHTS assay for small molecule disruptors of the mitochondrial membrane potential (AID 720635). Further: potency means the concentration at half of the fitted maximal effect. Summed up: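 HepG2 cells exposed to compound 1 hr at 37C, then Mito-MPS dye 30 min. Ratio read of aggregate (540/590 nm) versus monomer (490/535 nm) fluorescence.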
Assay [5] can be described thus: qHTS assay to test for compound auto fluorescence at 590 nm (red) in HepG2 cells (AID 720674). Summed up:
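HepG2 cells, 2,000 per well in MEM with 10% FBS, attached overnight at 37 C, then got 23 nL compound or DMSO. After 1 hr at 37 C, 5% CO2, red fluorescence was read at 540/590 nm against Rose Bengal sodium as reference.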

Assay [6] is described as follows: qHTS assay to test for compound auto fluorescence at 535 nm (green) in HepG2 cells (AID 720675).
A short description of assay [7]: qHTS assay to test for compound auto fluorescence at 460 nm (blue) in HEK293 cells (AID 720678). The essentials:
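HEK293 cells (2,000/well, medium with 10% dialyzed FBS) attached 4-5 hr, then exposed to compound overnight at 37C, 5% CO2. Blue fluorescence read at 405/460 nm, with triamterene as reference fluorophore.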

A short description of assay [8]: qHTS assay to test for compound auto fluorescence at 590 nm (red) in HEK293 cells (AID 720679). Summed up: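 HEK293 cells (2,000/well, 10% dialyzed FBS) attached 4-5 hr, then dosed with compound or DMSO and incubated overnight at 37C, 5% CO2. Red fluorescence read at 540/590 nm, Rose Bengal sodium as reference fluorophore.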
Assay [9] can be described thus: qHTS assay to test for compound auto fluorescence at 535 nm (green) in HEK293 cells (AID 720680).
Assay [10] in a line: qHTS assay to test for compound auto fluorescence at 460 nm (blue) in HEK293 cell free culture (AID 720681). The essentials:
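Compounds were added to cell-free DMEM with 10% FBS and fluorescence read directly. The blue channel used 405 nm excitation and 460 nm emission, with triamterene as the reference fluorophore.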

Assay [11] can be described thus: qHTS assay to test for compound auto fluorescence at 535 nm (green) in HEK293 cell free culture (AID 720682). The essentials:
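Green-label autofluorescence (485 nm excitation, 535 nm emission) measured on compound added to cell-free culture medium (DMEM, 10% FBS). Output is expressed relative to fluorescein.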

Assay [12] is described as follows: qHTS assay to test for compound auto fluorescence at 590 nm (red) in HEK293 cell free culture (AID 720683). Summed up:
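Cell-free wells of DMEM with 10% FBS received compound, and intrinsic fluorescence was read at excitation/emission 540/590 nm. Values expressed as equivalence to Rose Bengal sodium.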

Assay [13] in a line: qHTS assay to test for compound auto fluorescence at 590 nm (red) in HepG2 cell free culture (AID 720684). Summed up:
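Compound was pinned into wells holding MEM with 10% FBS and no cells, and red fluorescence was read at Ex/Em 540/590 nm. Signal is expressed as auto fluorescence equivalency relative to Rose Bengal sodium.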

The nature of assay [14]: qHTS assay to test for compound auto fluorescence at 460 nm (blue) in HepG2 cell free culture (AID 720685). Summed up: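 Compound (23 nL) or DMSO pinned into cell-free MEM with 10% FBS; blue fluorescence read at 405/460 nm excitation/emission, expressed as auto-fluorescence equivalency to triamterene.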
Assay [15] is described as follows: qHTS assay to test for compound auto fluorescence at 535 nm (green) in HepG2 cell free culture (AID 720686).
Assay [16] is described as follows: qHTS assay to test for compound auto fluorescence at 460 nm (blue) in HepG2 cells (AID 720687). The essentials: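 HepG2 cells in MEM with 10% FBS, attached overnight at 37 C, were exposed to compound or DMSO for 1 hr at 37 C, 5% CO2. Blue fluorescence was read at 405/460 nm, with triamterene as reference fluorophore.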
Assay [17] deals with Glucocorticoid receptor (Homo sapiens) (UniProt P04150). Briefly: qHTS assay to identify small molecule agonists of the glucocorticoid receptor (GR) signaling pathway (AID 720691; active means well fitted activation curve with a large enough effect in the signal ratio in the repeat runs, not every such curve was filed as active; the % refers to the signal ratio). The essentials: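 Fluorescence intensity from LiveBLAzer B/G FRET substrate (2 h, room temperature) reports beta-lactamase expression driven by the glucocorticoid response element in GR-bla HeLa cells after 18 h compound exposure at 37 C.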
Sequence of Glucocorticoid receptor (Homo sapiens) (P04150 whole entry, looked up): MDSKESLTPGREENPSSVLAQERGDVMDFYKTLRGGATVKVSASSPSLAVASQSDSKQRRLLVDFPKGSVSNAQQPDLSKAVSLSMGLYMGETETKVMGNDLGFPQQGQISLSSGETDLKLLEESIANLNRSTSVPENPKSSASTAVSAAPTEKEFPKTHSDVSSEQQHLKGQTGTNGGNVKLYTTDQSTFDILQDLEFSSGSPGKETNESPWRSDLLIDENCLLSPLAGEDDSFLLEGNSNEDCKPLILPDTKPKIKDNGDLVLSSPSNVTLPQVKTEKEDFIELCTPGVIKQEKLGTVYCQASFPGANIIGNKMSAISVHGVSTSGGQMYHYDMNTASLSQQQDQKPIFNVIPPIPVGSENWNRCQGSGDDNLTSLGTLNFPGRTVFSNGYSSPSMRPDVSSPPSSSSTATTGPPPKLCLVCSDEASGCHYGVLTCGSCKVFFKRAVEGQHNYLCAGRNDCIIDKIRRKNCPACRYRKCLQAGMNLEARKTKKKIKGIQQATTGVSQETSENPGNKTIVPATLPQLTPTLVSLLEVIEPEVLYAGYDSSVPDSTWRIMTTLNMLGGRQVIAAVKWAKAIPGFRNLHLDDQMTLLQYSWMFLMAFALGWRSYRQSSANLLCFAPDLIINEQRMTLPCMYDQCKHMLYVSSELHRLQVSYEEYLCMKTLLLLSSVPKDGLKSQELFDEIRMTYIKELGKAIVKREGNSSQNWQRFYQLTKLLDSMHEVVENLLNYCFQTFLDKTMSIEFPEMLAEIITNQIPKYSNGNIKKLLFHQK

The target is the same in assay [18]. In words: qHTS assay to identify small molecule antagonists of the glucocorticoid receptor (GR) signaling pathway (AID 720692; active means well fitted inhibition curve with a large enough effect in the signal ratio in the repeat runs, not every such curve was filed as active; the % refers to the signal ratio; further: potency means the concentration at half of the fitted maximal effect). The essentials:
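HeLa GR-bla cells; cmpd + dex 5 nM final, 18 h 37 C; LiveBLAzer B/G FRET substrate 2 h RT; fluorescence intensity read. Antagonist mode, qHTS.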

Assay [19] is described as follows: qHTS assay for small molecule agonists of the p53 signaling pathway - cell viability (AID 651633; calls by dose curve; further: potency means the concentration at half of the fitted maximal effect; nearly all actives have a fitted effect of over 30% in size). The essentials: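 p53RE-bla cells were treated with compound for 16 hours at 37 C. Cytotoxicity was then measured as CellTiter-Glo luminescence after 30 min at room temperature.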

Values joined by “and” are separate entries in the source; they are usually repeats but may differ in a detail not shown here. Equal entries are not always repeated. Results filed as inconclusive are left out. Active and inactive are the calls of the source. Unless noted, the call rests on the fitted dose curve; in most records, active means well fitted curve in the direction sought with a large enough effect in the repeat runs; inconclusive means weak or mixed curves; inactive means no such curve, though single readings can be large; an effect the other way counts as inactive or inconclusive.

With `CCCN(CCC)c1c([N+](=O)[O-])cc(S(N)(=O)=O)cc1[N+](=O)[O-]`, the Potency result in assay [1], in assay [7], in assay [10], in assay [14] and in assay [16] was “inactive” each time. In addition, the Potency is 54.5 µM (active) in [2], 32.7 µM (active) in assay [3] and 3.67 µM (active) in assay [4]. Further, the compound was classed as inactive in assay [5], in assay [6], in assay [8], in assay [9], in [11] and in assay [12]. For the same compound, the result in assay [13] and in [15] was inactive.
With `Cc1cc(C(F)(C(F)(F)F)C(F)(F)F)ccc1NC(=O)c1cccc(I)c1C(=O)NC(C)(C)CS(C)(=O)=O`, the Potency entry in [1], in [2], in assay [3], in assay [7], in [14] and in assay [16] was “inactive” in each case. For the same compound, the Potency entry in [17] was “inactive”. Also, the Potency in assay [4] is 17.3 µM (active). Besides, the call in [5], in [6], in [8], in assay [9], in [12] and in assay [13] was inactive. In addition, in assay [15], the result was inactive.
As for `CC(C)OC(=O)C(O)(c1ccc(Cl)cc1)c1ccc(Cl)cc1`, the Potency result in assay [1], in assay [2], in assay [7], in assay [14], in assay [16] and in assay [17] was “inactive” in each case. In addition, the Potency in assay [4] is 24.3 µM (active); in assay [18] it was 30.9 µM (active). For the same compound, the result in [5], in assay [6], in assay [8], in assay [9], in assay [11] and in assay [12] was inactive. Further, the compound was classed as inactive in assay [13] and in assay [15].
In the case of `Oc1cc(Cl)c(Cl)c(Cl)c1`, the Potency entry in assay [1], in [2], in assay [7], in assay [10], in [14] and in assay [16] was “inactive” in each case. In [17], the Potency result was “inactive”. The Potency in assay [4] is 2.31 µM (active). Moreover, the outcome in [5], in [6], in assay [8], in assay [9], in assay [11] and in [12] was inactive. Besides, the compound was called inactive in assay [13] and in assay [15].
As to `Fc1ccc(Oc2ccnc3cc(Cl)cc(Cl)c23)cc1`, the Potency result in assay [1], in assay [2], in assay [7], in assay [10], in assay [14] and in assay [16] was “inactive” each time. Also, the Potency result in [17] is “inactive”. In [4], the Potency is 30.6 µM (active). Besides, the result in assay [5], in [6], in assay [8], in assay [9], in assay [11] and in assay [12] was inactive. Besides, the outcome in assay [13] and in [15] was inactive.
With `C[C@]12Cc3nonc3C[C@@H]1CC[C@@H]1[C@@H]2CC[C@@]2(C)[C@H]1CC[C@]2(C)O`, the Potency result in assay [1], in [7], in assay [14] and in [16] was “inactive” each time. Besides, the figures for the Potency in [19] and in [18] were 29.8 µM (active) and 7.56 µM (active), respectively. In addition, the outcome in assay [5], in assay [6], in [8], in [9], in assay [11] and in assay [12] was inactive. Moreover, the call in assay [13] and in [15] was inactive.
On to `CCCCCCCCCCCCCCCC[N+](C)(C)C`, for which the Potency result in assay [1], in [2], in assay [3], in assay [10], in assay [14] and in assay [16] was “inactive” each time. Further, the Potency in assay [4] was 13.3 µM (active) and 10.5 µM (active) and 27.3 µM (active). The outcome in assay [5], in [6], in assay [8], in assay [9], in assay [11] and in [12] was inactive. The compound was called inactive in assay [13] and in assay [15].
